# From PubChem BioAssay AID588342 (National Center for Advancing Translational Sciences (NCATS), 2011)
# Among all 360,000 compounds or so, about 25,000 (6.9%) were called active. Not shown: some 9% with an inconclusive outcome. The sample holds actives, similar compounds and a random draw of the others, so the mix is not that of the screen. A number with no mark means an inactive call. Calls follow the shape of the dose curve; as a rule, active = well fitted inhibition curve with a large enough effect; inconclusive = small, poorly fitted or top-dose-only effect; inactive = flat fitted curve, though single readings scatter.
# Target: Luciferin 4-monooxygenase (Photinus pyralis) (UniProt P08659)
# Sequence (P08659 whole entry, looked up): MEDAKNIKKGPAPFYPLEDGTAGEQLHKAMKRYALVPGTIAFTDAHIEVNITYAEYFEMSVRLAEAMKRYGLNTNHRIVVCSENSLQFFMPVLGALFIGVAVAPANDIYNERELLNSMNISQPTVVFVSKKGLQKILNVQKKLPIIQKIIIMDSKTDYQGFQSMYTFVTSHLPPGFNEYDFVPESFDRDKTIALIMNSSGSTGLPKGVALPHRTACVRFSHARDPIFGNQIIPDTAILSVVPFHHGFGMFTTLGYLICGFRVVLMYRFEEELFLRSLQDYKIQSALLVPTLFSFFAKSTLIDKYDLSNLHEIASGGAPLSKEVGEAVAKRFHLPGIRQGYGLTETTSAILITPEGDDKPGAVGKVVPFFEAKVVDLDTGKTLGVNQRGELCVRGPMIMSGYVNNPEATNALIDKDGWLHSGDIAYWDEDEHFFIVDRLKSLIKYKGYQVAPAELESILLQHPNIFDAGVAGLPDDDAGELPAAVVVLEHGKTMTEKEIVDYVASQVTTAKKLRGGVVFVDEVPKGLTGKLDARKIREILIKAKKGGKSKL
# Test: qHTS profiling assay for firefly luciferase inhibitor/activator using purifed enzyme and Km concentrations of substrates (counterscreen for miR-21 project); also: nearly all actives have a fitted effect of over 55% in size;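 as to activity change, negative = inhibition: plate controls were vehicle for no effect and reference inhibitor for full effect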
# Details: purified FLuc, luminescence inhibition; series mostly up to 57.5 µM; activity change, negative = inhibition: at the top concentration
# Outline: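 Biochemical qHTS of compounds, final roughly 60 µM downward over six points, against 10 nM purified firefly luciferase using Km concentrations of substrates (10 uM D-luciferin, 10 uM ATP) in Tris acetate pH 7.5 buffer; luminescence output.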
# Potency is read from the fitted curve at half-maximal effect.
Structure (SMILES),"activity change, negative = inhibition [%]",Potency
COCCn1c(SCC(=O)Nc2ccc3c(c2)CCC3)nc2ccccc2c1=O,3.78,
CC1CCN(S(=O)(=O)c2ccc3c(ccn3CCC(=O)NCc3ccc(N(C)C)cc3)c2)CC1,-2.72,
O=C1NC(c2ccc(-c3ccccc3[N+](=O)[O-])o2)C(C(=O)c2ccc(Cl)cc2)C(O)(C(F)(F)F)N1 (stereo not given),3.67,
O=C(O)c1ccc2c(c1)N(Cc1ccc(F)cc1)C(=O)c1ccccc1S2=O (stereo not given),-16.8,
Cc1cccc(C)c1NC(=O)COC(=O)c1ccccc1O,,inactive
COc1cccc(NC(=O)CSc2nnc(-c3cccnc3)o2)c1,1.95,
Cc1ccc(-c2nc(Cn3c(=O)cc(-c4ccccc4)c4c(C)nn(C)c43)c(C)o2)cc1,-6.05,
Cc1cccc(NC(=O)C2CCCN2S(=O)(=O)c2cccc3nsnc23)c1C (stereo not given),-1.86,
COc1ccc(S(=O)(=O)Nc2cc(C)on2)cc1NC(C)=O,0.909,
CCCc1cc(C(=O)Nc2ccc(C(=O)OC)cc2)cs1,-14.7,
CC(C)NC(=O)C(=O)N/N=C/c1ccco1,5.52,
COc1cccc(-c2cc(C(=O)Nc3ccc(C)cc3)[nH]n2)c1,-11.6,
CC1=C(C(=O)OCC2CCCCC2)C(c2c(F)cccc2Cl)CC(=O)N1 (stereo not given),-1.11,
O=C(Oc1ccc(-c2nc(-c3ccccn3)no2)cc1)c1ccccc1,,0.301 µM (active)
CCOC(=O)C1CCN(c2ncnc3c2c(-c2ccccc2)cn3-c2cccc(C)c2)CC1,0.255,
Cc1ccc(C(NC(=O)N2CCCC2)C(Cl)(Cl)Cl)cc1F (stereo not given),-0.884,
Oc1ccc(-n2nnnc2SCc2c(F)cccc2Cl)cc1,-3.56,
O=C(NCCc1ccccn1)c1cc(-c2ccc(Cl)cc2)nc2ccccc12,,16.9 µM (active)
O=C(Cn1nc(C(F)(F)F)c2c1CCCC2)Nc1ccc(Cl)cc1,-4.17,
COc1ccc(C(C(O)C(=O)c2c[nH]c3ccccc23)N2CCN(c3ccccc3)CC2)cc1 (stereo not given),1,
Cc1ccc2nc(N3CCN(c4cccc(Cl)c4)CC3)c3nnnn3c2c1,-5.21,
Cc1ccccc1OCCC(=O)OCC(=O)NCCc1ccc(S(N)(=O)=O)cc1,0.732,
Cc1ccc(CNC(=O)CCNS(=O)(=O)c2ccc3c(c2)oc(=O)n3C)cc1,-3.82,
COc1ccc(Cn2cccc(NC(=O)Nc3ccc(C#N)cc3)c2=O)cc1,-0.943,
CCOC(=O)Cn1c(=O)n(C2CCCCC2)c2nc(-c3cccc(OC)c3)nc(C(N)=O)c21,1.49,

Structure (SMILES),"activity change, negative = inhibition [%]",Potency
Cc1cc(Nc2ccccc2)n(C(=O)c2ccc(N)cc2)n1,,9.53 µM (active)
CCN(C(=O)COC(=O)c1sccc1C)c1c(N)n(Cc2ccccc2)c(=O)[nH]c1=O,0.789,
COc1ccc(CC(=O)Nc2ccc(C(=O)NC(C)(C)C)cc2)cc1,-8.31,
O=C(NNC(=S)NC1CC2CCC1C2)c1ccc(Cl)cc1 (stereo not given),-11.8,
CCOc1ccccc1N(CC)C(=O)Nc1cn(C)c(=O)c2ccccc12,-0.457,
O=C(CCNC(=O)c1ccc(Br)cc1)NCCCc1ccccc1,-3.03,
c1ccc(-c2nnc(SCc3nc4ccccc4[nH]3)o2)cc1,1.85,
CCCCc1ccc(NC(=S)NCCCN2CCOCC2)cc1,-1.41,
O=C(CSc1ccc(-c2ccco2)nn1)Nc1cccc(F)c1,,12 µM (active)
O=[N+]([O-])c1cccc(C2=NCCS2)c1,-8.97,
CC(C)c1ccc(OCC(O)CN2CCN(c3ccccn3)CC2)cc1 (stereo not given),2.2,
O=C(NCc1ccco1)c1nc(-c2ccccc2)n(-c2ccccc2)n1,3.28,
CCc1ccccc1N(C)C(=O)C1CCCN(c2ncnc3onc(-c4ccc(F)cc4)c23)C1 (stereo not given),4.45,
COC(=O)c1cc2c(N)c(C(=O)c3ccc(Cl)cc3)sc2nc1C(OC)OC,-11.4,
COc1ccc2[nH]c(C(=O)N3CCN(C)CC3)c(C)c2c1,-4.15,
Cc1cc(C)c2oc(-c3cccc(NC(=O)c4cccc(F)c4)c3C)nc2c1,,0.849 µM (active)
O=C(COC(=O)CNC(=O)C1CCCCC1)NCc1ccccc1,0.92,
O=C(Nc1ccc(Cl)cc1)Nc1nnc(/C=C/c2ccccc2)s1,-2.18,
COc1ccccc1N1CCN(C(=O)c2cn(-c3ccccc3)nc2-c2cccnc2)CC1,,9.53 µM (active)
O=C(NCc1ccccc1)C(=O)NCC1OCCN1S(=O)(=O)c1ccc(Br)cc1 (stereo not given),6.76,
CCc1ccccc1NC(=O)N1CCN(C(=O)c2nsc3ccccc23)CC1,-4.65,
CCc1c(C)sc(NC(=O)c2cccs2)c1C(N)=O,,6.75 µM (active)
COC(=O)c1ccc(C2C3=C(Nc4nnnn42)c2ccccc2OC3)cc1 (stereo not given),,6.01 µM (active)
CCOC(=O)c1c(C)oc2nc(C)nc(Nc3ccc(CC)cc3)c12,-5.35,
CC(C)OCCCNC(=O)c1cc(Sc2ccc(F)cc2)nc2ccccc12,-0.266,
